Experimental data published in article PMC7862700, “An all-to-all approach to the identification of sequence-specific readers for epigenetic DNA modifications on cytosine”.

How the values were obtained:
Test in all cases: DAPPL (digital affinity profiling via proximity ligation, sequencing); 10 mM Tris-HCl pH 7.5, 50 mM NaCl, 1 mM DTT, 4% glycerol, room temperature, 30 min; GST-TFs on glutathione beads, 16-mer random dsDNA library, 0.1% formaldehyde crosslink after washing; high values mean tight binding
Settings in all cases: protein: recombinant; tags: N-terminal GST; dsDNA, one strand shown
FLI1 = target: T1, FLI1 (Homo sapiens, UniProt Q01543 1-452)
T1 sequence: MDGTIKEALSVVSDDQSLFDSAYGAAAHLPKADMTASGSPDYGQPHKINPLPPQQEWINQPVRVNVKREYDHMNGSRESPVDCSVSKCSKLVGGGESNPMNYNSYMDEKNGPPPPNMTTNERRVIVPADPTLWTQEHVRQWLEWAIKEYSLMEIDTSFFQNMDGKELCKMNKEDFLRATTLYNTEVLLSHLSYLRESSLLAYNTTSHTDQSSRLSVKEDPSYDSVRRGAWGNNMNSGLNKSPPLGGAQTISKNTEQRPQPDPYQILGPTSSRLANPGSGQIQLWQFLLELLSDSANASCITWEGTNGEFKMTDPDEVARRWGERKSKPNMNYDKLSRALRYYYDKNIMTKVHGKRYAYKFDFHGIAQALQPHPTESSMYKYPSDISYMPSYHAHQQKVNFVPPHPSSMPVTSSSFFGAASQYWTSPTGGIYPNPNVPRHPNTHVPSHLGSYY
Method in brief: (§1)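 Human transcription factors were made in yeast as GST fusions, captured on glutathione beads and barcoded with DNA. With a tag-only sample included, the pool was incubated with 200 nmole of a random double-stranded 16-mer DNA library in Tris/NaCl/DTT/glycerol buffer at room temperature for 30 min, then crosslinked with 0.1% formaldehyde after washing, ligated by proximity, amplified and sequenced. For binding signal, each hexamer's read frequency for a factor is divided by its frequency for the tag-only sample.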

ELK1 = target: T2, ELK1 (Homo sapiens, UniProt P19419 1-428)
T2 sequence: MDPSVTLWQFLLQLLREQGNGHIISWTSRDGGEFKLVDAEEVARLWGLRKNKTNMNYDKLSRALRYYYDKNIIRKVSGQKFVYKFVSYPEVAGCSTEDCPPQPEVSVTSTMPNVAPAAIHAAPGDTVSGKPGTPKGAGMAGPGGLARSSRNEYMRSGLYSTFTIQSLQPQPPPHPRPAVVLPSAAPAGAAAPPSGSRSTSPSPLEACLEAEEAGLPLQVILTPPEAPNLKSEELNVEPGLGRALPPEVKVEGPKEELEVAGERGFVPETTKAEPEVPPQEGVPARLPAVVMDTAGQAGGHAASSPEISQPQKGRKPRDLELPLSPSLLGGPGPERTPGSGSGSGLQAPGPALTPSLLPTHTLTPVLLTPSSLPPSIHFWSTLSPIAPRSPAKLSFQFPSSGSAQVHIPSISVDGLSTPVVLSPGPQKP
Method in brief: as §1

GABPA = target: T3, GABPA (Homo sapiens, UniProt Q06546 1-454)
T3 sequence: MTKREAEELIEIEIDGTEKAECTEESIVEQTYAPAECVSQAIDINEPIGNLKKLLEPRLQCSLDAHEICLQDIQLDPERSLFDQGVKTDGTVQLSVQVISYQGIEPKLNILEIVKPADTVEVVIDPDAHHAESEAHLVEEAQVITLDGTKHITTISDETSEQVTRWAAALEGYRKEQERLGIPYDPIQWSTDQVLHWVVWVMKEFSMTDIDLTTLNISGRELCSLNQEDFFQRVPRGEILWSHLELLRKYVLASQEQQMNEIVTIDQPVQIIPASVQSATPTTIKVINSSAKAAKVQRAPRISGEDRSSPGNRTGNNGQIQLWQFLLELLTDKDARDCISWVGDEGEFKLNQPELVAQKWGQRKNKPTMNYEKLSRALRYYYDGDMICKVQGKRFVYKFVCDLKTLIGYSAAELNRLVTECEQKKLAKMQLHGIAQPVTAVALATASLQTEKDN
Method in brief: as §1

ERG = target: T4, ERG (Homo sapiens, UniProt P11308 1-479)
T4 sequence: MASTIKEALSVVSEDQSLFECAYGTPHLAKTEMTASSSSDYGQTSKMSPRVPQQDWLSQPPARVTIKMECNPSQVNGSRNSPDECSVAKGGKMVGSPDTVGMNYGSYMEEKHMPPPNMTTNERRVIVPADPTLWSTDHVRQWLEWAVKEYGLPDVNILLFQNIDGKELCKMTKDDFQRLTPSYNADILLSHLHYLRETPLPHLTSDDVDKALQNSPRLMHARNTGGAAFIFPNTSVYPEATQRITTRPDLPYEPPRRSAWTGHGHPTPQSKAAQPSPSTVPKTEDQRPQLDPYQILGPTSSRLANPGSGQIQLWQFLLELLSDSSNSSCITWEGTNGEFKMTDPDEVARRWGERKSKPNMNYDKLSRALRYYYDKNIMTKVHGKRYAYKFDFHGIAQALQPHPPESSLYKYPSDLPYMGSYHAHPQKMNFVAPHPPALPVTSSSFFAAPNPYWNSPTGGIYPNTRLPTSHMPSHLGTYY
Method in brief: as §1

ELF1 = ELF1 (Homo sapiens, UniProt P32519 1-619)
ELF1, sequence (P32519 whole entry): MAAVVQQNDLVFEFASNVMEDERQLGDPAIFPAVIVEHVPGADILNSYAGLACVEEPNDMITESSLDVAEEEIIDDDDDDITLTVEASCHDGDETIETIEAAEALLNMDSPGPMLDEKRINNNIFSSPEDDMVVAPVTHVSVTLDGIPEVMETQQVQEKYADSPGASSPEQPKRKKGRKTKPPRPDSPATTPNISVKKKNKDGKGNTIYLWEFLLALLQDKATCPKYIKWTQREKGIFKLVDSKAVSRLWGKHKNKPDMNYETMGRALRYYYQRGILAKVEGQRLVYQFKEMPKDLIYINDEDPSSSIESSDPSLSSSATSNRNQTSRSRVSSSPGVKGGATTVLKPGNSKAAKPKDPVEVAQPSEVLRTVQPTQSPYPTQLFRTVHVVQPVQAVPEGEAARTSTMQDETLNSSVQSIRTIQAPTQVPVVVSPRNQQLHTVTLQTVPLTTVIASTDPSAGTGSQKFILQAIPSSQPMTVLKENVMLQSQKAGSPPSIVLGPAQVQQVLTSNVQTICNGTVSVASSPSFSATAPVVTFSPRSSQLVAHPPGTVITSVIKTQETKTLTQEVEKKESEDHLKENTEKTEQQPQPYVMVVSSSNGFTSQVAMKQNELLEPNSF
Method in brief: as §1

EHF = target: T5, EHF (Homo sapiens, UniProt Q9NZC4 1-300)
T5 sequence: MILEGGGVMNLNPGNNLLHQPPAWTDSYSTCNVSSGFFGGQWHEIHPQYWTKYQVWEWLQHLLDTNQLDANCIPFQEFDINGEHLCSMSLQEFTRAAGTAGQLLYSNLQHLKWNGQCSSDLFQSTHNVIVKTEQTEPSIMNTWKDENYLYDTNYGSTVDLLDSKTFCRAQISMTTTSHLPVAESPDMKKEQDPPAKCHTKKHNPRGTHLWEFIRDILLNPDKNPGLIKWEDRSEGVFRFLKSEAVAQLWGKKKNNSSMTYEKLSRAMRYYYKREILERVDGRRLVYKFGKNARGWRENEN
Method in brief: as §1

SPI1 = SPI1 (Homo sapiens, UniProt P17947 1-270)
Method in brief: as §1

SPIB = SPIB (Homo sapiens, UniProt Q01892 1-262)
SPIB, sequence (Q01892 whole entry): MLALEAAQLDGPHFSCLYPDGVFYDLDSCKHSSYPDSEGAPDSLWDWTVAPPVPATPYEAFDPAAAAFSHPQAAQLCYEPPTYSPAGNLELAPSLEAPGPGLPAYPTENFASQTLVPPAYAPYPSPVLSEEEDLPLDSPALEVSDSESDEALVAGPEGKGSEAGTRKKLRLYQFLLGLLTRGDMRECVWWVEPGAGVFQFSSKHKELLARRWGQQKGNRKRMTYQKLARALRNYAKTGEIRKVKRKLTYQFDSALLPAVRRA
Method in brief: as §1

ELK3 = target: T6, ELK3 (Homo sapiens, UniProt P41970 1-407)
T6 sequence: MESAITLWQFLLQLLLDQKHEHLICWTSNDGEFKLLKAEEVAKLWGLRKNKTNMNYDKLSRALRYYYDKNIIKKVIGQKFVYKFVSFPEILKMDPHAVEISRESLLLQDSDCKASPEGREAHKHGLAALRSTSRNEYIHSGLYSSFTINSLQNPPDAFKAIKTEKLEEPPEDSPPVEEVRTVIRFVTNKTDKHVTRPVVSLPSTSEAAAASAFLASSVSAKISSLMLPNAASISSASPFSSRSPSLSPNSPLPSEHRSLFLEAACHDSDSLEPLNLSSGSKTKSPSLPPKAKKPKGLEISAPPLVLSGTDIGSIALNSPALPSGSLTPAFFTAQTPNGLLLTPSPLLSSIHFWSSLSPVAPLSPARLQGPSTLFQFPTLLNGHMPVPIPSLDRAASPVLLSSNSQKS
Method in brief: as §1

Sequence	binding signal (FLI1)	binding signal (ELK1)	binding signal (GABPA)	binding signal (ERG)	binding signal (ELF1)	binding signal (EHF)	binding signal (SPI1)	binding signal (SPIB)	binding signal (ELK3)
ATCTGT	1.25 fold enrichment (6-mer frequency, TF over GST control)	1.24 fold enrichment (6-mer frequency, TF over GST control)	1.18 fold enrichment (6-mer frequency, TF over GST control)	1.19 fold enrichment (6-mer frequency, TF over GST control)	1.18 fold enrichment (6-mer frequency, TF over GST control)	1.11 fold enrichment (6-mer frequency, TF over GST control)	1.13 fold enrichment (6-mer frequency, TF over GST control)	1.14 fold enrichment (6-mer frequency, TF over GST control)	1.07 fold enrichment (6-mer frequency, TF over GST control)
CTCGCC	1.16 fold enrichment (6-mer frequency, TF over GST control)	1.38 fold enrichment (6-mer frequency, TF over GST control)	1.26 fold enrichment (6-mer frequency, TF over GST control)	1.21 fold enrichment (6-mer frequency, TF over GST control)	1.25 fold enrichment (6-mer frequency, TF over GST control)	1.19 fold enrichment (6-mer frequency, TF over GST control)	1.17 fold enrichment (6-mer frequency, TF over GST control)	1.24 fold enrichment (6-mer frequency, TF over GST control)	1.25 fold enrichment (6-mer frequency, TF over GST control)
CACGAC	1.27 fold enrichment (6-mer frequency, TF over GST control)	1.29 fold enrichment (6-mer frequency, TF over GST control)	1.33 fold enrichment (6-mer frequency, TF over GST control)	1.22 fold enrichment (6-mer frequency, TF over GST control)	1.21 fold enrichment (6-mer frequency, TF over GST control)	1.28 fold enrichment (6-mer frequency, TF over GST control)	1.14 fold enrichment (6-mer frequency, TF over GST control)	1.23 fold enrichment (6-mer frequency, TF over GST control)	1.29 fold enrichment (6-mer frequency, TF over GST control)
TCCCAA	1.14 fold enrichment (6-mer frequency, TF over GST control)	1.2 fold enrichment (6-mer frequency, TF over GST control)	1.25 fold enrichment (6-mer frequency, TF over GST control)	1.28 fold enrichment (6-mer frequency, TF over GST control)	1.3 fold enrichment (6-mer frequency, TF over GST control)	1.31 fold enrichment (6-mer frequency, TF over GST control)	1.2 fold enrichment (6-mer frequency, TF over GST control)	1.15 fold enrichment (6-mer frequency, TF over GST control)	1.28 fold enrichment (6-mer frequency, TF over GST control)
TCATGC	1.17 fold enrichment (6-mer frequency, TF over GST control)	1.22 fold enrichment (6-mer frequency, TF over GST control)	1.19 fold enrichment (6-mer frequency, TF over GST control)	1.11 fold enrichment (6-mer frequency, TF over GST control)	1.11 fold enrichment (6-mer frequency, TF over GST control)	1.15 fold enrichment (6-mer frequency, TF over GST control)	1.07 fold enrichment (6-mer frequency, TF over GST control)	1.2 fold enrichment (6-mer frequency, TF over GST control)	1.1 fold enrichment (6-mer frequency, TF over GST control)
TTGCAC	1.3 fold enrichment (6-mer frequency, TF over GST control)	1.32 fold enrichment (6-mer frequency, TF over GST control)	1.27 fold enrichment (6-mer frequency, TF over GST control)	1.27 fold enrichment (6-mer frequency, TF over GST control)	1.28 fold enrichment (6-mer frequency, TF over GST control)	1.21 fold enrichment (6-mer frequency, TF over GST control)	1.26 fold enrichment (6-mer frequency, TF over GST control)	1.16 fold enrichment (6-mer frequency, TF over GST control)	1.34 fold enrichment (6-mer frequency, TF over GST control)
CGTCCG	1.31 fold enrichment (6-mer frequency, TF over GST control)	1.27 fold enrichment (6-mer frequency, TF over GST control)	1.24 fold enrichment (6-mer frequency, TF over GST control)	1.27 fold enrichment (6-mer frequency, TF over GST control)	1.28 fold enrichment (6-mer frequency, TF over GST control)	1.36 fold enrichment (6-mer frequency, TF over GST control)	1.08 fold enrichment (6-mer frequency, TF over GST control)	1.41 fold enrichment (6-mer frequency, TF over GST control)	1.36 fold enrichment (6-mer frequency, TF over GST control)
GCACAT	1.16 fold enrichment (6-mer frequency, TF over GST control)	1.05 fold enrichment (6-mer frequency, TF over GST control)	1.16 fold enrichment (6-mer frequency, TF over GST control)	1.2 fold enrichment (6-mer frequency, TF over GST control)	1.1 fold enrichment (6-mer frequency, TF over GST control)	1.14 fold enrichment (6-mer frequency, TF over GST control)	1.14 fold enrichment (6-mer frequency, TF over GST control)	1.08 fold enrichment (6-mer frequency, TF over GST control)	1.17 fold enrichment (6-mer frequency, TF over GST control)
